# Laboratory results reported in the supplement of paper PMC10646978.
# ± gives the standard deviation.
# How the values were obtained:
# Settings in all cases: modulator concentration 10 µM
# [1] = system: RAW-Dual (murine macrophage reporter line); test: NF-kB reporter (SEAP) activity fold change vs agonist alone; higher = enhanced NF-kB activity
# In short: (§1)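 Overnight stimulation with a PRR agonist followed pre-incubation for 1 hour at 37 °C with compound at 10 μM final. This was done in RAW-Dual murine macrophage reporter cells seeded at 50 000 per well in 384-well plates. NF-κB (SEAP, QUANTI-Blue absorbance at 620 nm) and IRF (Lucia luciferase, QUANTI-Luc luminescence) were read from the supernatant. Each reporter's fold change relative to the mean agonist-only control on the same plate was averaged over replicate plates.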
# [2] = system: RAW-Dual (murine macrophage reporter line); test: IRF reporter (Lucia luciferase) activity fold change vs agonist alone; higher = enhanced IRF activity
# In short: as §1
# [3] = system: RAW-Dual (murine macrophage reporter line); test: viability score (confluency relative to resting cells, overnight) (fraction); higher = more viable, active = viable (0.7 or more)
# In short: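 In 384-well plates, RAW-Dual macrophages received compound at a final 10 μM overnight. Two confluency masks were then made with IncuCyte software from IncuCyte images of all imaged wells. The viability score is defined as confluency relative to resting cells. Passing the cutoff required both masks to lie above 70% of resting cells.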
# [4] = agonist: CpG ODN 1826 0.5 ug/mL
SMILES,"NF-kB reporter [1, 4]",NF-kB reporter ([1]; agonist: LPS 0.1 ug/mL),NF-kB reporter ([1]; agonist: MPLA […]),IRF reporter ([2]; agonist: 3'3'-cGAMP 10 ug/mL),IRF reporter ([2]; agonist: LPS 0.1 ug/mL),IRF reporter ([2]; agonist: MPLA […]),viability score [3]
c1ccc(OCc2nnc(-c3ccccc3)o2)cc1,1.15 ± 0.1,1.19 ± 0.09,1.14 ± 0.037,0.87 ± 0.078,0.937 ± 0.044,0.973 ± 0.076,0.999 (active)
Fc1ccc2ccccc2c1,0.958 ± 0.077,0.979 ± 0.16,1.01 ± 0.13,1.03 ± 0.033,1.12 ± 0.12,1.15 ± 0.18,1.01 (active)
COC(=O)C1=C(C)NC(=O)NC1c1ccc(Cl)c(Cl)c1 (centres undefined),0.979 ± 0.11,1.03 ± 0.067,0.951 ± 0.04,0.992 ± 0.16,1.05 ± 0.1,0.964 ± 0.24,1 (active)
COC(=O)c1cc(OC)c(=O)c2c(OC)c(OC)ccc2c1,1.08 ± 0.33,0.981 ± 0.059,0.931 ± 0.1,0.743 ± 0.03,1.02 ± 0.22,0.884 ± 0.088,0.984 (active)
CCOc1ccc(S(=O)(=O)NCCn2nc(C3CC3)ccc2=O)cc1C,1.01 ± 0.063,1.07 ± 0.12,1.04 ± 0.045,1.02 ± 0.051,0.993 ± 0.079,0.875 ± 0.15,0.982 (active)
O=C(Nc1ccc(S(=O)(=O)Nc2ccc(F)cc2)cc1)C(F)(F)F,0.992 ± 0.11,1.03 ± 0.069,0.93 ± 0.061,1.12 ± 0.027,1.37 ± 0.22,1.14 ± 0.098,1.01 (active)
C=C1CCC(OC(C)=O)C(C)=CCC2C1CC2(C)C (centres undefined),0.932 ± 0.086,0.776 ± 0.1,0.752 ± 0.071,0.671 ± 0.038,0.928 ± 0.17,0.779 ± 0.24,1.03 (active)
COc1cc2nc(N(C)CCCNC(=O)C3CCCO3)nc(N)c2cc1OC (centres undefined) [Prestw-322],1.45 ± 0.43,0.957 ± 0.11,1.02 ± 0.068,0.695 ± 0.13,0.934 ± 0.35,0.866 ± 0.11,0.996 (active)
CC(=O)c1ccc2c3c([nH]c2c1)CCCC3,0.792 ± 0.072,0.823 ± 0.072,1.01 ± 0.092,0.936 ± 0.05,1.34 ± 0.077,1.53 ± 0.15,1.01 (active)
COc1ccc(CN(CCN(C)C)c2ccccn2)cc1 [Prestw-289],0.902 ± 0.068,1.08 ± 0.11,1.01 ± 0.026,0.976 ± 0.11,0.912 ± 0.1,0.848 ± 0.066,0.993 (active)
COc1ccc(CNCc2cccc3ccccc23)cc1,0.715 ± 0.12,1.06 ± 0.1,1.15 ± 0.11,0.877 ± 0.035,0.945 ± 0.1,1.31 ± 0.14,0.967 (active)
CCOc1ccccc1OCCCCOc1ccc(I)cc1,1.12 ± 0.18,1 ± 0.12,0.937 ± 0.11,0.967 ± 0.025,0.994 ± 0.098,1.18 ± 0.17,1 (active)
Cn1c2c(c3ccccc31)CCCC2NC=O (centres undefined),0.787 ± 0.061,0.931 ± 0.06,1.03 ± 0.09,0.93 ± 0.042,1.36 ± 0.082,1.44 ± 0.14,1 (active)
c1coc(CNc2nc(-c3ccncc3)cs2)c1,0.857 ± 0.073,0.863 ± 0.13,1.25 ± 0.11,0.492 ± 0.03,1.12 ± 0.08,1.14 ± 0.097,0.981 (active)
COc1cc2c(cc1OC)C(=O)C(CC1CCN(Cc3ccccc3)CC1)C2.Cl (centres undefined),0.127 ± 0.011,0.947 ± 0.072,1.46 ± 0.14,0.791 ± 0.067,1.15 ± 0.25,1.29 ± 0.22,0.959 (active)
Cc1cccc(N2C(=O)C(=Cc3cccc([N+](=O)[O-])c3)SC2=S)c1C,0.964 ± 0.1,1.02 ± 0.094,0.937 ± 0.06,0.853 ± 0.035,1.57 ± 0.17,1.29 ± 0.11,0.989 (active)
COc1ccc(C=C(NC(=O)c2cc(OC)c(OC)c(OC)c2)C(=O)NC(C(=O)O)C(C)C)c(OC)c1 (centres undefined),1.01 ± 0.091,0.985 ± 0.055,0.934 ± 0.11,0.908 ± 0.031,1.23 ± 0.18,1.04 ± 0.29,1.02 (active)
OCCCNCC(O)Cn1c2ccc(Br)cc2c2cc(Br)ccc21 (centres undefined),0.661 ± 0.043,0.653 ± 0.057,1.75 ± 0.049,0.626 ± 0.046,1.19 ± 0.073,1.91 ± 0.18,0.108 (inactive)
COc1ccc2cc(Br)ccc2c1CC(=O)O,0.759 ± 0.06,0.954 ± 0.045,1.01 ± 0.087,0.918 ± 0.043,1.29 ± 0.076,1.33 ± 0.19,1.02 (active)
Cc1cccc(Cn2c(=O)c3nscc3n(Cc3ccc(F)c(F)c3)c2=O)c1,1.14 ± 0.099,1.09 ± 0.087,1.21 ± 0.11,0.997 ± 0.048,1.01 ± 0.093,0.899 ± 0.22,0.995 (active)
CCN1C(C)=C(C(=O)OC)C(c2ccc([N+](=O)[O-])cc2)C(C(=O)OC)=C1C,1.17 ± 0.11,0.868 ± 0.079,0.991 ± 0.049,0.981 ± 0.037,0.954 ± 0.044,0.961 ± 0.1,0.994 (active)
S=C(NCc1ccc2c(c1)OCO2)N1CCN(c2ncnc3c2oc2ccccc23)CC1,0.943 ± 0.19,1.6 ± 0.5,2.24 ± 0.18,0.623 ± 0.021,1.35 ± 0.27,1.96 ± 0.42,0.958 (active)
CC1(C)CC(=O)C=C(Nc2ccc(Br)c(Cl)c2)C1,0.734 ± 0.066,0.962 ± 0.067,0.839 ± 0.083,1.14 ± 0.06,1.08 ± 0.066,1.08 ± 0.12,1.02 (active)
O=C(OCCO)c1cc(Cl)c(C(=O)OCCO)cc1Cl,0.979 ± 0.062,1 ± 0.065,0.936 ± 0.079,0.987 ± 0.034,1.49 ± 0.1,1.23 ± 0.11,1 (active)
O=S(=O)(c1ccc(-n2cccn2)cc1)N1CC(n2cc(C3CC3)nn2)C1,1.01 ± 0.068,1.11 ± 0.1,0.939 ± 0.066,0.966 ± 0.076,1.21 ± 0.077,0.999 ± 0.085,0.993 (active)
O=[N+]([O-])c1cc2c(cc1C=Nc1ccc(O)cc1)OCO2,0.842 ± 0.14,1.09 ± 0.17,1.27 ± 0.11,0.443 ± 0.011,1.19 ± 0.15,1.12 ± 0.22,1 (active)
COc1ccc(C2Oc3cc(OC)cc(OC)c3CC2O)cc1 (centres undefined),1.01 ± 0.24,1.01 ± 0.07,1.81 ± 0.81,0.881 ± 0.057,1.12 ± 0.27,1.04 ± 0.1,1.01 (active)
